Reference: PubChem BioAssay
Active and inactive are the calls of the source. Unless noted, how the calls were made is not given here.

Legend:
[1] = test system: Wnt5a (protein binding on small-molecule microarray); test: small molecules binding Wnt5a protein – biophysical, small-molecule microarray, 635/667 nm fluorescence, primary screen (AID 1142); settings: 635 nm fluorescence, higher = more signal;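 further: fluorescence read at 667 nm with signal to noise per printed feature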
[2] = ATP-based viability of Huh7 replicon cells – cell-based, CellTiter-Glo luminescence, basal, 48 h, cytotoxicity control for HCV replication inhibitor project, primary screen (AID 1143); settings: higher = more signal, called active from +8 up or from −8 down;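 further: Huh7 hepatoma cells carrying a hepatitis C replication reporter with no stimulus; test concentration not given here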
[3] = Pseudomonas biofilm growth suppression – PAO1 strain, BacTiter-Glo luminescence, LB-PBS, primary screen (AID 1144); settings: P. aeruginosa PAO1 biofilm, 12 h, higher = more signal
[4] = basal CRE-LacZ reporter activity in PC12 – cell-based, unstimulated, primary screen (AID 1145); settings: no forskolin, luminescence, 4.5 h, higher = more signal, called active from +8 up or from −8 down
[5] = forskolin-driven CRE-LacZ activity in PC12 – cell-based, CRE-LacZ reporter, forskolin-stimulated, primary screen (AID 1146); settings: luminescence, 4.5 h, higher = more signal, called active from +8 up or from −8 down;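 further: PC12 cells with 6xCRE LacZ reporter stimulated by forskolin 10 µM; beta-galactosidase reporter signal reflecting CREB driven transcription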
[6] = biological target: Streptavidin (Streptomyces avidinii) (UniProt P22629); test: compounds binding control protein streptavidin – biophysical, small-molecule microarray, 635/667 nm fluorescence, artefact control for SMM compound annotation, primary screen (AID 1147); settings: higher = more signal;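 further: signal reflects streptavidin binding to arrayed compounds as a control protein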
[7] = probe aInhba binding on compound microarray – biochemical, small-molecule microarray, 635/667 nm fluorescence, primary screen (AID 1148); settings: higher = more signal;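 further: score merges 667nm spot fluorescence with signal-to-noise for antibody binding to printed compounds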
Torsin-1A (Homo sapiens) [8] = biological target: Torsin-1A (Homo sapiens) (UniProt O14656); test: TOR1A wild-type binding on microarray – cell lysate, small-molecule microarray, lysate, 635/667 nm, primary screen (AID 1149); settings: COS7 hTOR1A-WT lysate, 635 nm fluorescence, higher = more signal
Torsin-1A (Homo sapiens) [9] = biological target: Torsin-1A (Homo sapiens) (UniProt O14656); test: torsin A mutant lysate binding on microarrays – cell lysate, small-molecule microarray, COS7 lysate, 635/667 nm fluorescence, primary screen (AID 1150); settings: COS7 hTOR1A mutant lysate, 635 nm fluorescence, higher = more signal;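 further: score pools 667 nm emission and signal to noise measuring lysate protein binding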
[10] = test system: Sonic hedgehog protein (Shh); test: Sonic hedgehog microarray binding compounds – biochemical, small-molecule microarray, 635/667 nm fluorescence, primary screen (AID 1151); settings: 635 nm fluorescence, higher = more signal;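 further: Shh protein binding to compounds spotted on small-molecule microarray slides; score combines spot fluorescence intensity with signal-to-noise across triplicate slides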
[11] = optical density shifts of acrAB sulA E. coli – strain DRC41, OD650, 48 h, E. coli filamentation inducer project, primary screen (AID 1152); settings: higher = more signal, called active from +8 up or from −8 down;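 further: E. coli MC1000 strain DRC41 lacking acrAB efflux pump and sulA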
[12] = probe aLefty1 binding on compound microarray – biochemical, small-molecule microarray, 635/667 nm fluorescence, primary screen (AID 1153); settings: higher = more signal;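 further: score merges spot fluorescence with signal-to-noise ratio from the scanned slide images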
[13] = plasmodial surface anion channel blockers, osmotic lysis – cell-based, P. falciparum Indochina, OD700, 1 h, primary screen (AID 1154); settings: P. falciparum Indochina infected RBC osmotic lysis, higher = more signal, called active from +8 up or from −8 down
[14] = plasmodial surface anion channel blockers, osmotic lysis – cell-based, P. falciparum Indochina, OD700, 2 h, primary screen (AID 1155);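 further: lysis reports solute entry through the parasite surface anion channel PSAC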; settings: P. falciparum Indochina infected erythrocytes, higher = more signal, called active from +8 up or from −8 down
[15] = changes in parasitized red cell lysis, either direction – P. falciparum Indochina, OD700, 3 h, PSAC antagonist project, primary screen (AID 1156); settings: P. falciparum-infected erythrocytes, osmotic lysis, higher = more signal, called active from +8 up or from −8 down
[16] = plasmodial surface anion channel blockers, osmotic lysis – cell-based, P. falciparum Indochina, OD700, 18 h, primary screen (AID 1157); settings: P. falciparum Indochina infected erythrocytes, osmotic lysis OD700, 18 h; higher = more signal, called active from +8 up or from −8 down
[17] = S6 kinase pathway phospho-S6 level changes – cell-based, A549, cytoblot, luminescence, serum-stimulated, primary screen (AID 1158); settings: 5 h, higher = more signal;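 further: serum-stimulated A549 lung adenocarcinoma cells; signal is phosphorylated S6 detected by cytoblot immunostaining with HRP secondary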
[18] = biological target: NADPH oxidase 2 (Homo sapiens) (UniProt P04839); test: compounds shifting NOX2 Amplex Red fluorescence – cell-based, HEK293-NOX2, PMA-stimulated, NOX inhibitor project, primary screen (AID 1159); settings: 45 min, higher = more signal, called active from +8 up or from −8 down; further: test concentration not given here
[19] = biological target: NADPH oxidase 4 (Homo sapiens) (UniProt Q9NPH5); test: compounds shifting NOX4 Amplex Red fluorescence – cell-based, HEK293-NOX4, tetracycline-induced, NOX inhibitor project, primary screen (AID 1160); settings: HEK293-NOX4, Amplex Red H2O2 fluorescence, 45 min; higher = more signal, called active from +8 up or from −8 down
[20] = biological target: NADPH oxidase 5 (Homo sapiens) (UniProt Q96PH1); test: compounds shifting NOX5 Amplex Red fluorescence – cell-based, HEK293-NOX5, NOX inhibitor project, primary screen (AID 1161); settings: HEK293-NOX5, ionomycin, 45 min, higher = more signal
NADPH oxidase 5 (Homo sapiens), sequence (Q96PH1 whole entry, looked up): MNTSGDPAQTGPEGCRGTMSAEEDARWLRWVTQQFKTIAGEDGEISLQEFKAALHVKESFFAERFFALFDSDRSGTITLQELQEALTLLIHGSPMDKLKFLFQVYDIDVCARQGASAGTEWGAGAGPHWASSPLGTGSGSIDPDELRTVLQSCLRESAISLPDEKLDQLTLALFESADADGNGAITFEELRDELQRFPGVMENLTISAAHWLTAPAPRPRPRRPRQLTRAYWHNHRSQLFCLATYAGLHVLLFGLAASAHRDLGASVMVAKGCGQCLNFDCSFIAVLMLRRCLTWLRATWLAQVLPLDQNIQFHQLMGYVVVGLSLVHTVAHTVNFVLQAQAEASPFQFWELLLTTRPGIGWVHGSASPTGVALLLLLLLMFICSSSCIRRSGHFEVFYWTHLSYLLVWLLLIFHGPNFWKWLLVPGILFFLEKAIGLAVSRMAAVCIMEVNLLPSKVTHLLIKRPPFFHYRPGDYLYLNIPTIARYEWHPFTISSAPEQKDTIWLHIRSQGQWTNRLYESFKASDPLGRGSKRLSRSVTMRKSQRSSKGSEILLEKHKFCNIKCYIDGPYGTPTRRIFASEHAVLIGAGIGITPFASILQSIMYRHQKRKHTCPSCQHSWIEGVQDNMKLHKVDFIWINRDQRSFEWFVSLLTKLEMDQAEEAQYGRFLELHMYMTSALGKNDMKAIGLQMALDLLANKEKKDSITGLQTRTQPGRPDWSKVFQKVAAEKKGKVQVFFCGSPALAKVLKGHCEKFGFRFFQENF

NADPH oxidase 2 (Homo sapiens), sequence (P04839 whole entry, looked up): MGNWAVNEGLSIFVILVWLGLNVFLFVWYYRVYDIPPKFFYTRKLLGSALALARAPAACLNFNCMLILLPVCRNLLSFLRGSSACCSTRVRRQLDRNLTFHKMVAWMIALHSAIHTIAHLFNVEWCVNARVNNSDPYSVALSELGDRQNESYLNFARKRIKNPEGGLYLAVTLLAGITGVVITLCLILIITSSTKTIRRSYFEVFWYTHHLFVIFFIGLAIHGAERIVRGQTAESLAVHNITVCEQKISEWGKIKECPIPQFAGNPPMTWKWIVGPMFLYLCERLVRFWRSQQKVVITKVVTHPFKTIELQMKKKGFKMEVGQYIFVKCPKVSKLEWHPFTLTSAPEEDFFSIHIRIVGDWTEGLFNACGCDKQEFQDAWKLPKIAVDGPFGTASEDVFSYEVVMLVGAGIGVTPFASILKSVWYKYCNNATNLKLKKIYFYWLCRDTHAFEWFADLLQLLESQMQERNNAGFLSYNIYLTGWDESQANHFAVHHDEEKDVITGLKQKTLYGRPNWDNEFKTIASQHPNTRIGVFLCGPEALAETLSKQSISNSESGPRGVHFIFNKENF
NADPH oxidase 4 (Homo sapiens), sequence (Q9NPH5 whole entry, looked up): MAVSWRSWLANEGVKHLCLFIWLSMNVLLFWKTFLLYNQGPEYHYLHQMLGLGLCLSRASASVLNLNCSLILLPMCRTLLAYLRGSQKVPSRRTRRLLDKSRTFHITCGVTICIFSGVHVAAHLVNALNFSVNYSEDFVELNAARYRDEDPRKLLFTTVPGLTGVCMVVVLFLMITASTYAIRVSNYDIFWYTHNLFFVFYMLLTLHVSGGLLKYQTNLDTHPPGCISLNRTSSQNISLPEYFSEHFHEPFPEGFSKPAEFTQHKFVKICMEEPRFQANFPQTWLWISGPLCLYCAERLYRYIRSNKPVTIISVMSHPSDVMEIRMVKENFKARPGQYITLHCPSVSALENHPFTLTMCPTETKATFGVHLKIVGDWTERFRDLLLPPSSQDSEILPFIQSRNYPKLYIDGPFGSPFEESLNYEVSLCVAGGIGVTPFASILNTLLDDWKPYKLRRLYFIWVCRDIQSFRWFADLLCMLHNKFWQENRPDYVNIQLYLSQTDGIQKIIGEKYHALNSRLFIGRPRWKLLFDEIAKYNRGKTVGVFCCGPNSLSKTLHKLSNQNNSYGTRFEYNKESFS
Streptavidin (Streptomyces avidinii), sequence (P22629 whole entry, looked up): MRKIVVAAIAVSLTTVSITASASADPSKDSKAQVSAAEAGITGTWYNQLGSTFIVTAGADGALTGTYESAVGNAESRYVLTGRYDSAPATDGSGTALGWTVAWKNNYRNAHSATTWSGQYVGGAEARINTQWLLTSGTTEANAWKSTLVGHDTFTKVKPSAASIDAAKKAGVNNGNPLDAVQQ
Torsin-1A (Homo sapiens), sequence (O14656 whole entry, looked up): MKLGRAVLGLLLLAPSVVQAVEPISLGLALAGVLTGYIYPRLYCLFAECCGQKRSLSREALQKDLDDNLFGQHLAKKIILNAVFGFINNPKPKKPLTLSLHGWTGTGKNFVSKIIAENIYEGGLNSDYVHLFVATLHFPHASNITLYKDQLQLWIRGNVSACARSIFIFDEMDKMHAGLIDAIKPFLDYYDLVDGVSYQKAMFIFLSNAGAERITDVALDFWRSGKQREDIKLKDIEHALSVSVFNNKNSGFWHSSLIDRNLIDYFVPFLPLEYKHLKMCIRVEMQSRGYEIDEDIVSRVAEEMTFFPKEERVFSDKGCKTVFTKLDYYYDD

| Compound | composite z-score [1] | z-score [2] | z-score [3] | z-score [4] | z-score [5] | composite z-score [6] | composite z-score [7] | composite z-score (Torsin-1A (Homo sapiens) [8]) | composite z-score (Torsin-1A (Homo sapiens) [9]) | composite z-score [10] | z-score [11] | composite z-score [12] | z-score [13] | z-score [14] | z-score [15] | z-score [16] | z-score [17] | z-score [18] | z-score [19] | z-score [20] |
| --- | --- | --- | --- | --- | --- | --- | --- | --- | --- | --- | --- | --- | --- | --- | --- | --- | --- | --- | --- | --- |
| [N-]=[N+]=Nc1ccccc1C[C@]1(C(N)=O)N=C(c2ccc(OCCCO)cc2)O[C@H]1c1ccccc1N=[N+]=[N-] | 0.611 | -4.95 (inactive) | -0.783 (inactive) | 1.6 (inactive) | -1.25 (inactive) | 1.22 | 0.189 | 0.747 | 0.986 | -0.191 | -0.254 (inactive) | 0.237 | 28.5 (active) | 23.5 (active) | 1.87 (inactive) | 1.16 (inactive) | 1.14 | -4.36 (inactive) | -2.16 (inactive) | -2.52 |
| C=CCC(OC(C)=O)[C@@H]1[C@@H](N(Cc2cccc3ccccc23)C(=O)Cc2ccc(F)cc2)c2cc(OCCCO)ccc2N1C(=O)c1ccc2ccccc2n1 (stereo not given in full) | 0.243 | 0.0889 (inactive) | 0.0963 (inactive) | 0.367 (inactive) | 0.101 (inactive) | -0.0219 | 0.0614 | -0.149 | -0.101 | -0.0199 | 0.518 (inactive) | 0.0477 | 1.05 (inactive) | 0.167 (inactive) | -0.315 (inactive) | 0.0897 (inactive) | 0.103 | -0.126 (inactive) | 0.619 (inactive) | 1.94 |
| O=C(CS)NCCCCCCNC(=O)[C@H]1C[C@H]2C(=O)N[C@@H](Cc3ccccc3)C(=O)N2[C@H]1c1ccc(O)cc1 | 0.491 | 0.167 (inactive) | -0.31 (inactive) | 0.822 (inactive) | 0.368 (inactive) | -0.513 | -0.162 | 1.08 | 0.768 | 1.62 | -0.558 (inactive) | -0.54 | 8.58 (active) | 1.21 (inactive) | -0.177 (inactive) | 0.767 (inactive) | -0.0427 | 0.593 (inactive) | -0.0574 (inactive) | 1.08 |
| C=CCC(OC(C)=O)[C@@H]1[C@@H](N(Cc2ccc(-c3cccc(C(F)(F)F)c3)o2)C(=O)c2ccc(C)cc2)c2cc(OCCCO)ccc2N1C(=O)c1ccc2ccccc2c1 (stereo not given in full) | 0.0344 | -0.478 (inactive) | -1.39 (inactive) | -0.519 (inactive) | 0.291 (inactive) | 0.203 | -0.024 | -0.361 | -0.0628 | 0.772 | 1.86 (inactive) | -0.147 | 2.37 (inactive) | -0.0931 (inactive) | 0.0854 (inactive) | -0.109 (inactive) | -0.494 | -0.401 (inactive) | 0.713 (inactive) | 1.79 |
| O=C1c2ccccc2[C@](Cc2ccccc2I)(C(=O)NCC(F)(F)F)[C@H](c2ccc(CO)cc2)N1C1CCCCC1 | 0.2 | -0.772 (inactive) | 1.01 (inactive) | 0.324 (inactive) | 2.63 (inactive) | 1.1 | 0.029 | 0.365 | 0.936 | 0.176 | 1.25 (inactive) | 0.0686 | 7.04 (inactive) | 0.605 (inactive) | 2 (inactive) | 0.0361 (inactive) | 0.175 | -2.92 (inactive) | 0.179 (inactive) | 1.69 |
